The list is not random: actives were taken first. Their share in the collection is about 12%.
HP1b binding inh: HP1-beta chromodomain-methylated histone interaction inhibition; P83916; AlphaScreen HP1-beta / biotin-H3K9me3 peptide binding; Potency, µM (top dose mostly 114 µM), actives largely listed as inhibitors; 0.56% of 390,000 active; AID 540317; further: nearly all actives have a fitted effect of over 70% in size
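Compound inhibition of the preformed complex between 50 nM HP1-beta and 50 nM biotinylated H3K9me3 peptide was read by AlphaScreen. Buffer was PBS pH 7.4 with 0.01% Tween-20. Incubations ran 30 min at room temperature, with 10 ug/mL donor/acceptor beads.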
JMJD2A Tudor: JMJD2A Tudor domain (human) inhibition | O75164 | AlphaScreen JMJD2A-Tudor / H3K4me3 peptide binding | Potency, µM (doses to about 114 µM), most hits filed as inhibitors | 4.4% of 390,000 active | AID 504339; further: nearly all actives have a fitted effect of over 50% in size
G9a block: blocks human histone lysine methyltransferase G9a; Potency, µM (doses to about 102 µM), usual class: inhibitors; G9a H3K9 monomethylation, AlphaScreen, 2 h; Q96KQ7; 8.8% of 350,000 active; further: nearly all actives have a fitted effect of over 75% in size
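AlphaScreen detection with an anti-monomethyl H3K9 antibody quantified product after a 2 h room-temperature reaction containing 500 nM biotinylated H3K9 peptide, 20 µM SAM and 20 nM enzyme, which had been preincubated 15 min with compound.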
Sfp PPTase inh: blocks B. subtilis Sfp PPTase activity | Q9F4F7 | Biochemical Sfp PPTase activity, qHTS | Potency, µM, hits mostly inhibitors | 3.5% of 310,000 active | AID 1490;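 further: the enzyme is Sfp with the accession as filed and its product quenches rhodamine fluorescence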
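Fluorescence-quenching assay with 15 nM Sfp, 5 uM rhodamine-CoA and 12.5 uM BHQ-2-labelled ybbR peptide in pH 7.6 Hepes/MgCl2 buffer. Enzyme was pre-incubated with compound for 15 min at room temperature. Rate was taken from the 30-min fluorescence change (525/598 nm).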
BAZ2B inh: BAZ2B (human) inhibition; Q9UIF8; AlphaScreen BAZ2B-H3K14Ac peptide displacement; Potency, µM (top dose mostly 114 µM), actives largely listed as inhibitors; 4.4% of 360,000 active; AID 504333; further: nearly all actives have a fitted effect of over 60% in size
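Protein-peptide AlphaScreen: BAZ2B 50 nM, b-H3K14Ac 50 nM, 1x PBS pH 7.4 + 0.01% Tween-20. Preincubation 30 min RT; cpd 30 min RT (top 110 uM); beads 20 min RT, light-protected.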
Hits are given with their value; - = inactive; ? = inconclusive; . = no result given; [ ] = remark or other dose. The call rests on the fitted dose curve; in most records, active means well fitted curve in the direction sought with a large enough effect; inconclusive means small, poorly fitted or top-dose-only effect, or another doubt; inactive means no such curve, though single readings can be large; an effect the other way counts as inactive or inconclusive.

SMILES	HP1b binding inh	JMJD2A Tudor	G9a block	Sfp PPTase inh	BAZ2B inh
Cc1cc(C)n(-c2nc(NCC3CCCO3)c3c4c(sc3n2)COC(C)(C)C4)n1 (stereo not drawn)	-	-	1.78µM	-	-
CC(C)CCSc1nc2ccccc2[nH]1	-	-	-	-	.
C=CCOc1c(CNc2ccc(C(=O)O)cc2)cccc1OC	-	-	-	-	-
CCn1c(Cc2cccn2C)nnc1SCC(=O)c1ccc(C)cc1	-	?	?	-	50µM
CCCCCn1c(=O)[nH]c2cc(C(=O)NCc3ccccn3)ccc2c1=O	-	?	40µM	-	79µM
CCCNC(=S)N(Cc1ccccc1)Cc1nc2ccccc2c(=O)[nH]1	-	-	7.1µM	-	-
O=S(=O)(c1ccccc1)c1cc(O)ccc1O	-	-	50µM	-	-
COc1ccc(CCNCC(O)c2ccccc2)cc1 (stereo not drawn)	-	5µM	14µM	-	56µM
CCN(CC)S(=O)(=O)c1cccc(-c2cn3cc(C)ccc3n2)c1	-	-	?	-	-
CCOC(=O)CSc1nnc(-c2ccoc2C)n1-c1ccc(OCC)cc1	-	-	?	56µM	-
C[C@H]1Cc2c(-c3ccccc3)nc3c(c2CO1)CN(C(=O)c1ccco1)CC3	.	.	.	-	.
COc1ccccc1/C=C/C=N/n1c(-c2ccc(C)cc2)n[nH]c1=S	-	-	?	-	-
C/C=C/c1cc(CN2CCN(c3ccc(OC)cc3)CC2)c(O)c(OC)c1	45µM	45µM	35µM	-	28µM
Cc1ccc2c(c1)c1nnc(SCC(=O)Nc3ccc(N(C)C)cc3)nc1n2CC(=O)O	-	?	25.1µM	79.4µM	?
O=C(NCc1ccccn1)c1ccc(=O)oc1	-	8.9µM	3.2µM	89µM	6.3µM
COC(=O)c1ccccc1NC(=O)CSc1nc(N)cc(N)n1	-	-	-	-	-
CC(=O)c1cccc(NC(=O)c2noc3c2CSc2ccccc2-3)c1	-	-	-	.	-
CCN(CC)S(=O)(=O)c1cccc(-c2n[nH]c(=S)n2Cc2ccccc2)c1	-	?	0.891µM	-	-
O=c1cc[nH]c(=S)[nH]1	.	.	-[2.33 µM]	44.7µM	.
CN1c2ccccc2C(C)(C)C12CCCC(=O)N2 (stereo not drawn)	-	?	8.91µM	-	50.1µM
CC1CCN(C(=O)c2cc3c(=O)n(C)c4cc(Cl)ccc4c3s2)CC1	-	-	-	.	.
CC(=O)Nc1nc(=S)ss1	-	-	?	16µM	-
CCc1cccc(NC(=O)CN2C=NS(=O)(=O)c3ccccc32)c1	-	-	-	.	-
O=C(c1ccccc1)N1N=C(c2ccc(F)cc2)CC1c1ccc(F)cc1 (stereo not drawn)	-	-	.	.	.
O=C1C(NS(=O)(=O)c2cccs2)=C(N2CCN(Cc3ccccc3)CC2)C(=O)c2ccccc21	16µM	14µM	13µM	-	13µM
SMILES	HP1b binding inh	JMJD2A Tudor	G9a block	Sfp PPTase inh	BAZ2B inh
CC(=O)c1cc(C#N)c(NCc2ccccc2)nc1C	-	-	-	-	-
COc1cccc(CNc2ccc3[nH]c(=O)[nH]c3c2)c1OCc1ccccc1F	31.6µM	44.7µM	44.7µM	-	28.2µM
Cc1ccccc1-n1ncc2c1CC(C)(C)CC2NC(=O)CSc1ccncc1 (stereo not drawn)	-	-	-	-	-
O=C(NCCCNCCCNC(=O)c1ccccn1)c1ccccn1	-	-	-[2.33 µM]	-	-
CC12CCC(c3nnc(SCc4ccc(Cl)cc4)nc31)C2(C)C (stereo not drawn)	-	-	-	-	-
CCN(CC)S(=O)(=O)c1cc([N+](=O)[O-])ccc1NNC(=O)Nc1ccc(Cl)c(Cl)c1	-	-	7.9µM	?	32µM
O=C(CNC(=O)c1ccccc1)OCC(=O)N1N=C(c2ccc(Cl)cc2)CC1c1ccco1 (stereo not drawn)	-	-	-	-	-
Cc1ccc(CSc2cc(C)[nH]c(=O)n2)cc1	-	-	-	-	50µM
COc1ccc(C2=NOC(Cn3nc(-c4ccccc4)cc3C(=O)NCc3cccs3)C2)cc1 (stereo not drawn)	-	-	.	.	.
COc1cccc(/C=N/NC(=O)COc2cccc3cccnc23)c1O	-	-	-	-	-
CCOC(=O)c1c(N2C(=O)C3C4C=CC(O4)C3C2=O)sc2c1CCCC2 (stereo not drawn)	?	56µM	1.8µM	8.9µM	-
O=C(CSc1nnc(-c2cccc(S(=O)(=O)N3CCCC3)c2)n1-c1ccccc1)Nc1cccc(C(=O)O)c1	-	-	-[12.7 µM]	-	-
CN(C)S(=O)(=O)c1cc(NC(=O)CN2CCc3ccccc32)ccc1Cl	-	-	16µM	-	-
COc1ccc(Cn2ccc3nc(C)c(C(=O)Nc4ccc(F)cc4)cc3c2=O)cc1	-	-	-	.	-
Nc1cccnc1Oc1ccccc1F	-	-	-	-	-
O=C(CSc1ccc(F)cc1)Nc1ccc(Br)cc1	-	-	-	-	-
CN=c1scc(C)n1/N=C/c1cc(Br)c(O)c(Br)c1	-	?	11.2µM	-	35.5µM
COC(=O)C1(Cc2cc(-c3cccc(Br)c3)no2)CCN(C(=O)OC(C)(C)C)CC1	-	-	.	-	-
NC(=S)NNC(=S)Nc1ccccc1	?	-	10µM	10µM	-
CCc1ccc(CNc2ccc(N3CCN(C(C)=O)CC3)cc2)cc1	-	?	?	35.5µM	39.8µM
CCOc1ccc2[nH]c(=O)c(CN(Cc3nnnn3Cc3ccco3)C3CCCCC3)cc2c1	-	-	?	4µM	45µM
Cc1cc(-c2cccs2)c(C#N)c(=S)[nH]1	-	7.9µM	1.6µM	20µM	-
O=C(CCc1nc2sc3c(c2c(=O)[nH]1)CCCC3)N1CCN(c2ccccc2)CC1	-	-	-[0.501 µM]	.	56µM
COc1ccccc1NCC(=O)N/N=C(\C)c1cccs1	?	35µM	-	-	?
CCCn1c(C(=O)OC)cc2c1ccn2-c1ccc(F)cc1	-	?	70.8µM	?	?
C=C[C@H](CC(C)C)N(Cc1ccccc1)S(=O)(=O)N(Cc1ccccc1)[C@@H](C=C)CC(C)C	-	-	.	.	.
CC1(C)Cc2c(sc3nc(SCC(=O)O)nc(N)c23)CO1	-	-	-	-	-
CCOC(=O)c1sc2nc3c(cc2c1N)C(=O)CC(C)(C)C3	-	-	-	-	-
CCCc1nnc(NC(=O)CCC(=O)N2CCN(Cc3ccc(F)cc3)CC2)s1	-	-	-	-	-
COc1ccc(-c2c3c(=O)n(C)c(=O)n(C)c3cn2-c2ccccc2O)cc1	-	-[11.4 µM]	?	-	?

High-throughput results as filed in PubChem BioAssay.
